Source: PubChem (National Center for Advancing Translational Sciences (NCATS))
Gal4-VP16 FLuc – VP16 counterscreen qHTS for inhibitors of ROR gamma transcriptional activity | Drosophila S2 Gal4-VP16 UAS-luciferase, luminescence, 20 h | Potency, µM (series often up to 53.6 µM), inactives show at the top dose activity, negative = inhibition, actives largely listed as inhibitors | 3.5% of 310,000 active | AID 2546, 2010;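 further: Gal4-VP16 expression switched on by copper sulfate through the metallothionein promoter; potency means the concentration at half of the fitted maximal effect; nearly all actives have a fitted effect of over 50% in size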
DT40 TDP1 CPT – qHTS for Inhibitors of human tyrosyl-DNA phosphodiesterase 1 (TDP1): qHTS in cells in presence of CPT | 12% of 420,000 active | chicken DT40 Tdp1-/-;hTDP1 cells + 20 nM CPT, ATP luminescence, 48 h | Potency, µM (top dose mostly 46.2 µM), inactives show top-dose activity change, negative = growth inhibition, most hits filed as inhibitors; further: potency means the concentration at half of the fitted maximal effect; nearly all actives have a fitted effect of over 55% in size
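Chicken DT40 Tdp1-/- cells complemented with human TDP1, 400 cells/well, exposed to compounds plus 20 nM camptothecin for at least 48 h at 37 C; viability read as ATP content by CellTiter-Glo luminescence.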
RORgamma inh – qHTS for inhibitors of ROR gamma transcriptional activity; 5.4% of 310,000 active; Drosophila S2 Gal4-RORgamma UAS-luciferase reporter, 20 h; Potency, µM (series often up to 53.6 µM), for the others: top-dose activity change, negative = inhibition, most hits filed as inhibitors; Nuclear receptor ROR-gamma (Mus musculus), P51450; further: potency means the concentration at half of the fitted maximal effect; nearly all actives have a fitted effect of over 60% in size
Target sequence (P51450 whole entry, looked up, the tested form may be a part): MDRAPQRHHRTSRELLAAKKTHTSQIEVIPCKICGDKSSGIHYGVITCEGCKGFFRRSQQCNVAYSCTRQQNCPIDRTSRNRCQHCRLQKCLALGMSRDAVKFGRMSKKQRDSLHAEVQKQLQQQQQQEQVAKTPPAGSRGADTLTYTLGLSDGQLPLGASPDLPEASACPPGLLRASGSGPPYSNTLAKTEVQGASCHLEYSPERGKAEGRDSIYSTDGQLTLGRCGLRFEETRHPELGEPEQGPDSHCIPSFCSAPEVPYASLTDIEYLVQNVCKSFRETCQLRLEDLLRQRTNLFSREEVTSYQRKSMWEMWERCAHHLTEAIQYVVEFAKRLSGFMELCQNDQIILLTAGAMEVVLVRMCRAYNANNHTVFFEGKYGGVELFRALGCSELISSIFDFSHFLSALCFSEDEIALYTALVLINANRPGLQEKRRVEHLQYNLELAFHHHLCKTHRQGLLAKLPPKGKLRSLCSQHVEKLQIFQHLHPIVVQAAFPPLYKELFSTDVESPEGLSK
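Drosophila S2 cells stably expressing Gal4-DBD/mouse RORγ fusion under metallothionein promoter plus UAS-luciferase; compound 1 h, then 700 uM CuSO4 induction for 20 h at ambient temperature; inhibition read as reduced luminescence.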
DT40 TDP1 no CPT – qHTS for Inhibitors of human tyrosyl-DNA phosphodiesterase 1 (TDP1): qHTS in cells in absence of CPT | DT40 Tdp1-/- hTDP1 cells, no CPT, ATP luminescence, 48 h | Potency, µM (top dose mostly 46.2 µM), for the others: at the highest dose activity change, negative = growth inhibition, actives largely listed as inhibitors | 15% of 420,000 active | AID 686978, 2013; further: potency means the concentration at half of the fitted maximal effect; nearly all actives have a fitted effect of over 55% in size
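Growth kinetics read by CellTiter-Glo luminescence after ≥48 hr at 37 °C. Cells: DT40 Tdp1-/- stably carrying human TDP1, 400 per well, compound exposure in the absence of CPT (DMSO vehicle).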
LDHA inh – qHTS assay for inhibitors of human lactate dehydrogenase. L-lactate dehydrogenase A chain (Homo sapiens), P00338. purified LDHA, NADH/diaphorase-resazurin fluorescence; active compounds read low. activity change, % (values are at about 110 or 230 µM). 0.15% of 480,000 active; in the data active means activity change below about -30%; inconclusive means mostly about -25% to -30%;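 further: plate controls were DMSO wells for no effect and wells without enzyme for full effect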
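Enzyme activity of human lactate dehydrogenase 5 (2 nM; 0.06 mM NADH, 0.2 mM pyruvate, 5 min, RT) is measured via a resazurin/diaphorase fluorescence readout of residual NADH.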
IL-1B inflam inh – qHTS for Inhibitors of Inflammasome Signaling: IL-1-beta AlphaLISA Primary Screen; THP-1 LPS/ATP IL-1B secretion, AlphaLISA, 16 h; active compounds read low; activity change, % at 57.5 µM; 4.7% of 360,000 active; in the data active means activity change below about -50%; inconclusive means mostly about -30% to -49%
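Secreted IL-1B measured by AlphaLISA bead assay after 16 h compound exposure of THP-1 cells; compounds (final up to 57.5 uM) added 1 h before LPS (250 ng/mL) and ATP (1.25 mM) stimulation; lower signal means less secretion.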
The depositor's hits bear a star; i = inactive; ? = inconclusive; / = no result shown; [ ] = remark or other dose. This is a sample that favours compounds with a hit; in the whole collection about 18% have one here. Unless noted, the call rests on the fitted dose curve; in most records, active means well fitted curve in the direction sought with a large enough effect; inconclusive means small, poorly fitted or top-dose-only effect, or another doubt; inactive means no such curve, though single readings can be large; an effect the other way counts as inactive or inconclusive. Unless noted, on the % scale 0 is the no-effect control and ±100 the full control effect.

SMILES	Gal4-VP16 FLuc	DT40 TDP1 CPT	RORgamma inh	DT40 TDP1 no CPT	LDHA inh	IL-1B inflam inh
CCN(CC)CCn1c2c(c(SCC(=O)Nc3nc4ccc(C)cc4s3)nc1=O)CCC2	/	6.5µM*	/	5.8µM*	2	6
CCOC(=O)c1cnc(Nc2ccccc2F)c2ccccc12	/	/	/	/	1	/
Cc1ccc(Cn2cc(/C=N/NC(=O)Cc3nnc(NC(=O)c4ccc(C)cc4)s3)c3ccccc32)cc1	26%	12µM*	-2%	6.5µM*	-5	-17
NC(c1csc(Nc2cc(NCc3ccco3)ncn2)n1)c1ccccc1Cl (stereo not drawn)	/	21µM*	/	15µM*	-8	-79*
COc1cc(C(=O)NCc2c(C)nn(Cc3ccccc3)c2C)cc(Cl)c1OC	/	/	/	/	-2	/
CCCCCCn1c(SCC(=O)Nc2ccccc2)nc2c1c(=O)[nH]c(=O)n2C	/	/	/	/	6	/
CCC(C)N(C(=O)CSc1nc(C)nc2ccccc12)C1CCS(=O)(=O)C1 (stereo not drawn)	/	1%	/	?	-6	-59*
CC1(C(=O)NCc2cccc3ccccc23)CCN1C(=O)Cc1ccc(-c2ccccc2)cc1 (stereo not drawn)	/	?	/	?	-5	-104*
COc1cccc(C2=CC(=O)C(C(C)(C)C)N2C(C)(C)C)c1 (stereo not drawn)	/	?	/	21µM*	10	16
Cc1cccc(/C=N/NC(=O)c2cccc([N+](=O)[O-])c2)n1	2%	18µM*	-15%	21µM*	-4	-10
c1ccc(-c2cccc(N3CCCC4(CCNCC4)C3)c2)cc1	-1%	12µM*	?	21µM*	/	/
COc1cccc(N2CCN(C(=O)C3CCC(=O)N(C4CCCCCC4)C3)CC2)c1 (stereo not drawn)	0%	15µM*	39%	18µM*	4	i
CN(Cc1ccccc1)c1nc(N)nc(Cl)c1C=O	20%	-26%	4%	?	5	-106*
CCOC(=O)c1[nH]c2ccccc2c1NC(=O)c1cc(OC)cc(OC)c1	/	23µM*	/	23µM*	-3	/
CCn1c(SC(=O)NC2CCCCC2)nnc1-c1cccs1	?	21µM*	7.9µM*	23µM*	-1	-20
O=C(Nc1ccc(F)cc1F)N1CCCN(c2ccc([N+](=O)[O-])cn2)CC1	0%	-2%	14%	-12%	10	-3
CCOC1=C2[C@H](c3ccccc3)N(S(=O)(=O)c3ccc(C)cc3)C(C(C)(C)C)[C@H]2C(C#N)(C#N)C(C#N)(C#N)C1 (stereo partly drawn)	/	2.1µM*	/	2.1µM*	-11	-64*
O=C(N/N=C/C(Br)=C/c1ccccc1)c1cccnc1	2%	2.6µM*	?	2.1µM*	-4	-95*
CN(C)CCn1c(=S)[nH]c2ccccc2c1=O	-8%	17%	5%	12%	2	39
COc1cc(C(CCN2CCOCC2)c2c(OC)cc(OC)c3c(C)cc(=O)oc23)cc(OC)c1OC (stereo not drawn)	-1%	?	3%	-28%	-2	-9
COc1ccc(O)c(C(=O)/C=C/c2ccc(C)cc2)c1	/	/	/	/	17	/
O=C(OC/C=C/c1ccccc1)C1=NN(C2CCS(=O)(=O)C2)C(=O)CC1 (stereo not drawn)	/	/	/	/	-4	/
CCOC(=O)c1cc(S(=O)(=O)N2CCN(c3ccc(F)cc3)CC2)[nH]n1	/	16µM*	/	18µM*	-3	/
COc1ccc(NS(=O)(=O)c2cccc(NC(=O)COc3ccc(OC)cc3)c2)cc1	0%	?	5%	?	-1	20
COc1ccc(C(=O)/C=C/c2ccc(F)cc2)c(OC(=O)c2ccc([N+](=O)[O-])cc2)c1	-5%[0.365 µM]	?	?	21µM*	-3	-94*
SMILES	Gal4-VP16 FLuc	DT40 TDP1 CPT	RORgamma inh	DT40 TDP1 no CPT	LDHA inh	IL-1B inflam inh
O=C(OCc1ccc(Cl)c(Cl)c1)c1cccnc1Cl	10%	20%	19%	3%	-9	8
COCCCNc1c2c(nc3ccccc13)CCC2	/	?	/	?	0	33
C#CCNC(=O)CN(Cc1cccs1)C1CC1	/	/	/	/	-5	/
N#Cc1ccc(-c2ccc(C3Nc4ccccc4C(=O)N3O)o2)cc1 (stereo not drawn)	/	/	/	/	0	/
CCN1CCc2c(sc3c2c(=O)n(-c2ccc(Cl)cc2)c(=O)n3CCN2CCCC2)C1	/	/	/	/	8	/
CCOC(=O)CNC(=O)CC(c1ccc(F)cc1)N1Cc2ccccc2C1=O (stereo not drawn)	/	/	/	/	-4	/
CN(C)C(=O)c1ccc(Nc2nnc(-c3ccc(O)cc3)c3ccccc23)cc1	-6%	?	-9%	?	-2	-55*
CCOc1ccccc1C(=O)NC1CC2CCCC(C1)N2C1CC1 (stereo not drawn)	0%	-26%	-21%	-24%	-7	22
CCCN(CCC)S(=O)(=O)c1ccc(Cl)c(OC)c1	-4%	?	26%	13µM*	-6	-16
CC(C)(C)NC(=O)CSc1nc(Cc2ccccc2)nc2ccccc12	2%	?	14%	?	-4	?
CCc1cc(=O)oc2cc(OCC(=O)N3CCc4ccccc43)ccc12	6%	/	0%	/	/	/
S=C(NCCC(c1ccccc1)c1ccccc1)Nc1ccc(Cl)cc1Cl	/	/	/	/	-4	/
Cc1ccc(C)c(NC(=O)c2cc3c(s2)CCC3)c1	/	/	/	/	4	/
COc1ccc(NC(=O)Nc2ccc3nonc3c2)cc1	10%	2%	1%	?	-8	/
CC(C)NC(=O)NC(=O)CSc1nnc(-c2ccccc2)c(-c2ccccc2)n1	/	/	/	/	-5	/
CCOc1ccc(S(=O)(=O)NCCC(=O)N2CC=C(c3ccccc3)CC2)cc1	/	?	/	12µM*	-1	-11
COc1ccc(S(=O)(=O)c2c(Nc3ccc(F)cc3)sc(C(=O)c3ccc(C)cc3C)c2N)cc1	/	?	/	?	-1	/
Cc1ccc(CCNc2ncnc(Cl)c2N)cc1	/	0.46µM*	/	0.52µM*	-3	-22
CN1CCN(c2ncc3nc(-c4ccc(Cl)cc4)c(=O)n(C4CC4)c3n2)CC1	-13%	?	14%	?	/	/
CC1Cc2cc(S(=O)(=O)NCc3ccc(Cl)cc3)ccc2N1C(=O)C1CCC1 (stereo not drawn)	/	23µM*	/	13µM*	-3	/
Cn1ncc(C#N)c1NC(=O)C1CC(c2ccc(Cl)c(Cl)c2)=NO1 (stereo not drawn)	-1%	-32%	23%	-23%	1	36
O=C(CC1C[C@H](C(=O)N2CCOCC2)[C@@]2(CCC3CCCC3)c3[nH]c4ccccc4c3CCN2C1=O)NCCc1ccccn1 (stereo partly drawn)	/	21µM*	/	?	1	0
